Source: the supplement of paper PMC11732987, “Enantioselective OTUD7B fragment discovery through chemoproteomics screening and high-throughput optimisation” (Communications Chemistry, 2025)

Assays:
Experiment in all cases: log2 ratio of Biotin-Ahx-Ub-VS probe labelling (fragment/DMSO); higher = less target engagement (more negative = stronger competition), active = hit call of the paper (q ≤ 0.05, log2 ratio ≤ -1)
Conditions in all cases: compound concentration: 200 uM; treatment time: 3 h
USP9X = USP9X (UniProt Q93008)
How it was run: (§1)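 In triplicate, 495 µg of HEK293T lysate per sample was incubated with fragment at 200 µM or vehicle for 3 h. Biotin-Ahx-Ub-VS was then added to 0.5 µM final for 1 h, and labelled DUBs were captured with NeutrAvidin, digested with LysC and trypsin, and measured by diaPASEF LC-MS/MS. Data are average log2 fragment/vehicle ratios by unpaired t-test from global-median-normalised Spectronaut label-free quantities, restricted to proteins with ≥2 unique peptides.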

UniProt O00487 = target: UniProt O00487
Chain of UniProt O00487 (O00487 whole entry): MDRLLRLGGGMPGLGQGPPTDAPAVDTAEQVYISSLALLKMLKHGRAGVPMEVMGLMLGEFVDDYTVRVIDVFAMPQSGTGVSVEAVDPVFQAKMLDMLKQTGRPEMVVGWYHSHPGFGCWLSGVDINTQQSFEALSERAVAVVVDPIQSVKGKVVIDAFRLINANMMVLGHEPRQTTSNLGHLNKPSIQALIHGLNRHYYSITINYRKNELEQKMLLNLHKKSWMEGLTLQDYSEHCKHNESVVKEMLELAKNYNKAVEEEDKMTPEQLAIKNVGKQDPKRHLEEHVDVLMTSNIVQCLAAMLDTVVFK
How it was run: as §1

UniProt O00507 = target: UniProt O00507
Chain of UniProt O00507 (O00507 whole entry): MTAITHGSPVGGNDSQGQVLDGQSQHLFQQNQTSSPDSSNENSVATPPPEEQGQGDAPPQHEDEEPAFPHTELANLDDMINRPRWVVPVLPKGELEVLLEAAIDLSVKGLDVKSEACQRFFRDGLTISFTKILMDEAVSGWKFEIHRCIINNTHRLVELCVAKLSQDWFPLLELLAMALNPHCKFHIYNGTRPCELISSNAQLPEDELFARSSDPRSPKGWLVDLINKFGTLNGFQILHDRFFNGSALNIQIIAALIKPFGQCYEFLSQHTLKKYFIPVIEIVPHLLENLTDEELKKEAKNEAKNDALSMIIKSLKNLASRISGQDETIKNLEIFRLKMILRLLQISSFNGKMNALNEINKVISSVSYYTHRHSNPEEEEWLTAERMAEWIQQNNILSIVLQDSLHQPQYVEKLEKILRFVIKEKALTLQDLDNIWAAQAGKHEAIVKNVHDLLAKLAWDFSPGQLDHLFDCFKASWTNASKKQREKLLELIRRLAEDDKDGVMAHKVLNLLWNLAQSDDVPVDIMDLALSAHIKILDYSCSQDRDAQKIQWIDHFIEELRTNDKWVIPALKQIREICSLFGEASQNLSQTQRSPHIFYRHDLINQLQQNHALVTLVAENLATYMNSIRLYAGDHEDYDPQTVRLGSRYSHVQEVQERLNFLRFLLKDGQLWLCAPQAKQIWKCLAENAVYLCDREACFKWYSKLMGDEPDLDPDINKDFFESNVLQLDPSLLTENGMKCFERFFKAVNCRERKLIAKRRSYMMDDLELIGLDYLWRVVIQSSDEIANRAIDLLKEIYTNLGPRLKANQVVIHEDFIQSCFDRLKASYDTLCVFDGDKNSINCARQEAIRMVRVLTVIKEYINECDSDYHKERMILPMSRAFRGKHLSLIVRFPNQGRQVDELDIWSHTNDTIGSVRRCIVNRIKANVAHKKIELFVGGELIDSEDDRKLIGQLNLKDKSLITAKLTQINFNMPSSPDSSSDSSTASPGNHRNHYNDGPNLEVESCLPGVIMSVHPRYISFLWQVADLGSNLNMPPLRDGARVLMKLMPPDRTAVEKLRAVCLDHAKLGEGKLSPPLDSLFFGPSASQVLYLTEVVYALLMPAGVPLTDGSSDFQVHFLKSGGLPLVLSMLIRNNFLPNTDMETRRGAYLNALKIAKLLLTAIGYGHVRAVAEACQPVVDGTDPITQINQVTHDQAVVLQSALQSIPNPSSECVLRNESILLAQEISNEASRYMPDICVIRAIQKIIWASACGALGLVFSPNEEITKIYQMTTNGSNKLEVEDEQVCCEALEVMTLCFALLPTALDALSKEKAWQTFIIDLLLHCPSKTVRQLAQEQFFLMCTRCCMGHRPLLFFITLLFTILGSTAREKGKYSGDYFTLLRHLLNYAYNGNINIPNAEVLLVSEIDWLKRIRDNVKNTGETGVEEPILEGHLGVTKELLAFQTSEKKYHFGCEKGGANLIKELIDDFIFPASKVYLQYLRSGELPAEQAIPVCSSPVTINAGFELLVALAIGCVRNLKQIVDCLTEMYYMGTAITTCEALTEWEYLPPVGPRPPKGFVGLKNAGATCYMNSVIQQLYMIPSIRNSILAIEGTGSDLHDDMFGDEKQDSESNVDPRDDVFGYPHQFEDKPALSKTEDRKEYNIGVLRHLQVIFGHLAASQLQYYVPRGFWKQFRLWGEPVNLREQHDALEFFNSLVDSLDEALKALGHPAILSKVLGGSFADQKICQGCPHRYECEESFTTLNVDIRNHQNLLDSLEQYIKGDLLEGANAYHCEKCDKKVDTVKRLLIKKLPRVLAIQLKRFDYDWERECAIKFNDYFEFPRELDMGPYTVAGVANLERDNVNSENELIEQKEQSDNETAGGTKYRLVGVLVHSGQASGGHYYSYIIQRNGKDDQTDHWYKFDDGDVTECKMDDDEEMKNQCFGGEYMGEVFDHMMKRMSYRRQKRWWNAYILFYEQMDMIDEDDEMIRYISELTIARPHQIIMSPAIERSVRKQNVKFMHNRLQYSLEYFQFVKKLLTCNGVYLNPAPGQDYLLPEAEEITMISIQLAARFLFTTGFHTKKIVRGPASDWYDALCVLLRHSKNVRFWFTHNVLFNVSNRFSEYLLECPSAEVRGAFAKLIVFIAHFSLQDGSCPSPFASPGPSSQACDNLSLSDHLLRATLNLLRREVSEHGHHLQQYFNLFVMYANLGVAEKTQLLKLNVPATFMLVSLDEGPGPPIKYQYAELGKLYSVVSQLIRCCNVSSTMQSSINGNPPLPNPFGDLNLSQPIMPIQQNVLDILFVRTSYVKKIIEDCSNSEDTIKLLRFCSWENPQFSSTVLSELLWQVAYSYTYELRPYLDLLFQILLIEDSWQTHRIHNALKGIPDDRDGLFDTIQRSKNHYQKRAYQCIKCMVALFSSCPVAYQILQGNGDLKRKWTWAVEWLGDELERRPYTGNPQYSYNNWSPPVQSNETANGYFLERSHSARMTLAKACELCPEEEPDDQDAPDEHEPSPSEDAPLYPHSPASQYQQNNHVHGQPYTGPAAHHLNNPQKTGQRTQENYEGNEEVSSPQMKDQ
How it was run: as §1

UniProt P51784 = target: UniProt P51784
Chain of UniProt P51784 (P51784 whole entry): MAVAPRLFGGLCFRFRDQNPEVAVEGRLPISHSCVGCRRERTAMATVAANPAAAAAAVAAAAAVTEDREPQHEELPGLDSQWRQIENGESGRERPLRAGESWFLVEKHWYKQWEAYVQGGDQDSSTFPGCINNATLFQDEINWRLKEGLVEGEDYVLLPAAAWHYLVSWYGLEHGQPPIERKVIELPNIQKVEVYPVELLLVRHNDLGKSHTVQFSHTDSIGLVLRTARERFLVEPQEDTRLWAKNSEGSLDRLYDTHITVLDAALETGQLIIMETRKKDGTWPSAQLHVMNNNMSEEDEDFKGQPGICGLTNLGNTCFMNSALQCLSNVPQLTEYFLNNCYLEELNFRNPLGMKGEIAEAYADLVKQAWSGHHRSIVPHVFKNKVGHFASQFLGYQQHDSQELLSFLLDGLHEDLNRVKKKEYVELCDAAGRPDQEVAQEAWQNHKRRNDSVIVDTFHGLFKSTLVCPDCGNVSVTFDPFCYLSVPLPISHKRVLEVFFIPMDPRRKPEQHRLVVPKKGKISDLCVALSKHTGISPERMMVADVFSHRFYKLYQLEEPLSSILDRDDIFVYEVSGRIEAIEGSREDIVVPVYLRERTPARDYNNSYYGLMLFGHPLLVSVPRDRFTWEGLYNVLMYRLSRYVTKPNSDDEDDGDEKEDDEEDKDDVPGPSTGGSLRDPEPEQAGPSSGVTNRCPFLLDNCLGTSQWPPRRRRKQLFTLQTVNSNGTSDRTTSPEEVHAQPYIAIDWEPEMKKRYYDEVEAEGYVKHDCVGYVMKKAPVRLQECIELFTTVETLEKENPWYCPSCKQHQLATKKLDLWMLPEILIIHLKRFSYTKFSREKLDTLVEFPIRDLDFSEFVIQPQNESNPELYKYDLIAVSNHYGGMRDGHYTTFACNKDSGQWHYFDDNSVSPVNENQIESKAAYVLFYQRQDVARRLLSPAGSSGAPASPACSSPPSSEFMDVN
How it was run: as §1

UniProt Q5T2D3 = target: T1, UniProt Q5T2D3
T1 sequence (whole entry): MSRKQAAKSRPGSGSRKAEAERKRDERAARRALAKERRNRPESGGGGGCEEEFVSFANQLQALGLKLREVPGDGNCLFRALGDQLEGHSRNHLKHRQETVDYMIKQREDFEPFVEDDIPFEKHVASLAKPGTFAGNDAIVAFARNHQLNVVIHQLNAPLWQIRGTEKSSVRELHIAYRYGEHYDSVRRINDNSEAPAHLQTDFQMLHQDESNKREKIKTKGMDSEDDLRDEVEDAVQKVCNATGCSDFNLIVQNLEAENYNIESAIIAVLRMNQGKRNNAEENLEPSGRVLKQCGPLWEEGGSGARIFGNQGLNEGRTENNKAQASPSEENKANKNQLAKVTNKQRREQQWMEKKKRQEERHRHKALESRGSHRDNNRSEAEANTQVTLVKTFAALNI
How it was run: as §1

UniProt Q8TE49 = target: T2, UniProt Q8TE49
T2 sequence (whole entry): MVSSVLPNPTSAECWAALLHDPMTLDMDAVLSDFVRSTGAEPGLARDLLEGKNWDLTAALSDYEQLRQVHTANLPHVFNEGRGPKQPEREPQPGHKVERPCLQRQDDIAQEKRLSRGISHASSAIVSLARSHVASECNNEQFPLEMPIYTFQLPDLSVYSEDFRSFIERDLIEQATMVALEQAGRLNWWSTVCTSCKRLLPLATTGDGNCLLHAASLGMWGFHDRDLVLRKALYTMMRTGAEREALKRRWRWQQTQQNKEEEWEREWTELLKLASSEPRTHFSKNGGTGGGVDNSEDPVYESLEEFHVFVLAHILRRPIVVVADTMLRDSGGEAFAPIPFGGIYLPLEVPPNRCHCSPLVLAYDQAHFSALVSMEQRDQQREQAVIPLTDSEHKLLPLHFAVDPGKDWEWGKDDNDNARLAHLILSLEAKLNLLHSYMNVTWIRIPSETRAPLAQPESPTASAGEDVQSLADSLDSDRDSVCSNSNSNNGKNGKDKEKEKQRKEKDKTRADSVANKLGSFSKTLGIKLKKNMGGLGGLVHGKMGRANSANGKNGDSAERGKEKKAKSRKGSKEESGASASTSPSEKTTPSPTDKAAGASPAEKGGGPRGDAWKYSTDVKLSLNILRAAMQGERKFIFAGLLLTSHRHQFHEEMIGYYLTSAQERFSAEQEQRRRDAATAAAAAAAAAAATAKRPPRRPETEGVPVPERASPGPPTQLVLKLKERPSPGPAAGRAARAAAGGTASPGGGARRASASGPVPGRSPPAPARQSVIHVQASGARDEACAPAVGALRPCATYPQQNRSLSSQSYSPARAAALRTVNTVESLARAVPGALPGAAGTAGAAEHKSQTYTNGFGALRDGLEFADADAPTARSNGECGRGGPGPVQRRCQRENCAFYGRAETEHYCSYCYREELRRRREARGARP
How it was run: as §1

UniProt Q9P2H5 = target: T3, UniProt Q9P2H5
T3 sequence (whole entry): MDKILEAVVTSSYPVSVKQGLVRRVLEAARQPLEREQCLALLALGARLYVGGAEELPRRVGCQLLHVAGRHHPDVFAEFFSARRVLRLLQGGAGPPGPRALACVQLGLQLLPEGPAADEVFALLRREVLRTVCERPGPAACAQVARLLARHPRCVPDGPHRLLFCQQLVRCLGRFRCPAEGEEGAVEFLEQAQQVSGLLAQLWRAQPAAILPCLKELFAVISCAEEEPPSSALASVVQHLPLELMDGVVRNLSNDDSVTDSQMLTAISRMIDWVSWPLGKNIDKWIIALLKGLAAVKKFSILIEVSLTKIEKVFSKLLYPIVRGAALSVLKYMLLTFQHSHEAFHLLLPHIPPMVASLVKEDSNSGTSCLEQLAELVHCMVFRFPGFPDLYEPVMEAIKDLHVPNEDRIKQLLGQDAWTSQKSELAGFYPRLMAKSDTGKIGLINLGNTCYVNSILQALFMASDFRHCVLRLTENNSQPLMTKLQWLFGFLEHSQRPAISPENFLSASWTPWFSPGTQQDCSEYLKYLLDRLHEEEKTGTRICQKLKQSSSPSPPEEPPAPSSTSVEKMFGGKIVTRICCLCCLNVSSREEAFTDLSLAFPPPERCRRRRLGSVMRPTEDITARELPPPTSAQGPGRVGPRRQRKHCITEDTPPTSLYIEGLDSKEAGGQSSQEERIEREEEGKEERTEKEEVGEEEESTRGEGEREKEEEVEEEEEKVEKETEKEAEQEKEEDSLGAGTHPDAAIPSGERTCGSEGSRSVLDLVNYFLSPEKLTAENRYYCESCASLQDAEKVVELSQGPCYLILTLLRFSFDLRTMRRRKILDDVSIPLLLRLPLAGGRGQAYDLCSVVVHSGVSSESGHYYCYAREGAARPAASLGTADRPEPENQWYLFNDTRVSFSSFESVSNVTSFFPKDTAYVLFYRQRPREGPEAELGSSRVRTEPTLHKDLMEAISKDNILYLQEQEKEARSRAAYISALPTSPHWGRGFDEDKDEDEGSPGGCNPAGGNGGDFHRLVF
How it was run: as §1

UniProt Q9UGI0 = target: T4, UniProt Q9UGI0
T4 sequence (whole entry): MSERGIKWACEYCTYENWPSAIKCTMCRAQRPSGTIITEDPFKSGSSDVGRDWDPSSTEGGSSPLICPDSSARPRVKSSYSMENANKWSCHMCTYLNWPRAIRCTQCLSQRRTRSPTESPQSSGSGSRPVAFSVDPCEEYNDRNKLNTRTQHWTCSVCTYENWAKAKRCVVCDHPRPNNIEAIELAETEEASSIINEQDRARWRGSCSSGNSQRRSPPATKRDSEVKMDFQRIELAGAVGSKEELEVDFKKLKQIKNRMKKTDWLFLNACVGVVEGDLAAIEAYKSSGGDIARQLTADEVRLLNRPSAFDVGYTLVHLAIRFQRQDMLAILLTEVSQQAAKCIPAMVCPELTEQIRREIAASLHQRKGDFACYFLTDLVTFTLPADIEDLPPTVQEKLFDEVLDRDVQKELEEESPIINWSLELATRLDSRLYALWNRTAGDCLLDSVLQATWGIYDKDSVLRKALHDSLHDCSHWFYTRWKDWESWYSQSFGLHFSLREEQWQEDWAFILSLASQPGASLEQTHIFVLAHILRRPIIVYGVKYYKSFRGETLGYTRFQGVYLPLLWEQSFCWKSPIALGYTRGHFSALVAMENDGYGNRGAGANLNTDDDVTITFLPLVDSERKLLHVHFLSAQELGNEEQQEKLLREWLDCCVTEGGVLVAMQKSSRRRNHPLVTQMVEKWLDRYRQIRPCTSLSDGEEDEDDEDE
How it was run: as §1

YOD1 = target: T5, YOD1 (UniProt Q5VVQ6)
T5 sequence (whole entry): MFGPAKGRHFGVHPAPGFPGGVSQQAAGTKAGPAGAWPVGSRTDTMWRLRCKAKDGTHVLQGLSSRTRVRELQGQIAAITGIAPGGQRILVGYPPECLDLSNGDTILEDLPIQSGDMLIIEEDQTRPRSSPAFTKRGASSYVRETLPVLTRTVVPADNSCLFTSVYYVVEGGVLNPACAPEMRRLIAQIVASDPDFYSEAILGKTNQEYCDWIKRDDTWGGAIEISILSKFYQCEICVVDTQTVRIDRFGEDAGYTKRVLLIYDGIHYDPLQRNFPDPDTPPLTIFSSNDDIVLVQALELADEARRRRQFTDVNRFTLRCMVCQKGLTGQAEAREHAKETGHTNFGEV
How it was run: as §1

Measured: log2 ratio of Biotin-Ahx-Ub-VS probe labelling

O=C(CCl)N(C1CCCC1)C1CCS(=O)(=O)C1 (centres undefined)
inactive: USP9X -0.0338 | UniProt O00487 -0.119 | UniProt O00507 0.335 | UniProt P51784 -0.112 | UniProt Q5T2D3 -0.128 | UniProt Q8TE49 -0.372 | UniProt Q9P2H5 -0.386 | UniProt Q9UGI0 -0.121 | YOD1 0.15
